Among all 360,000 compounds or so, about 10,000 (2.8%) were called active. Not shown: some 4% with an inconclusive outcome. The sample holds actives, similar compounds and a random draw of the others, so the mix is not that of the screen. Values without a mark were called inactive. Calls come from the whole dose curve; as a rule, active = well fitted inhibition curve with a large enough effect; inconclusive = small, poorly fitted or top-dose-only effect; inactive = flat fitted curve, though single readings scatter.
What follows are compounds tested against Serine/threonine-protein kinase PLK1 (Homo sapiens) (UniProt P53350) (assay: qHTS for Inhibitors of PLK1-PDB (polo-like kinase 1 - polo-box domain): Primary Screen). Conditions: Plk1 PBD binding of FITC phosphopeptide, fluorescence polarization.
Chain of Serine/threonine-protein kinase PLK1 (Homo sapiens) (P53350 whole entry, looked up, the tested form may be a part): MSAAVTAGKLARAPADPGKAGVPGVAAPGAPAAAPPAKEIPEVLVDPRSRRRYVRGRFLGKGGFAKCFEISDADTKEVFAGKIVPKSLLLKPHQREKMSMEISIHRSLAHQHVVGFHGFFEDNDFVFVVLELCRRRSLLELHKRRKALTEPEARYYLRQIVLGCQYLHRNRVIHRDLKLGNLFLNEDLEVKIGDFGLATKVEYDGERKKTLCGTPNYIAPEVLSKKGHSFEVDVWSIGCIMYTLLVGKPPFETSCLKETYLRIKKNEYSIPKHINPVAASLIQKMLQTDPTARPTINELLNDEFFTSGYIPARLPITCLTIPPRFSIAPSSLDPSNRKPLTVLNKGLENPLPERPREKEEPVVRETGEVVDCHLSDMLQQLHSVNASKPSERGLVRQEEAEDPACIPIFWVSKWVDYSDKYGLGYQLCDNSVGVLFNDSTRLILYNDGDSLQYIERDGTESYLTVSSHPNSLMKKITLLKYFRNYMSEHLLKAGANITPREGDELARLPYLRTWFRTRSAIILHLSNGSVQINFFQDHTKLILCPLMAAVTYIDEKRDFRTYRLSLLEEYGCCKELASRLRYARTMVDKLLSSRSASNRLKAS
In the case of `CCC(C(=O)NCc1ccccc1)n1c(Cc2cc(F)cc(F)c2)nc2ccccc21` (centres undefined), the max response, negative = inhibition was 2.43%.
Work on `CSCCC(C(=O)NC(C)(C)C)n1c(-c2ccccc2)nc2ccccc21` (centres undefined) yielded a max response, negative = inhibition of -11.3%.
Work on `CCOC(=O)c1ccc(NC(=O)C2CC(=O)N(c3ccc4c(c3)OCCO4)C2)cc1` (centres undefined) yielded a max response, negative = inhibition of -3.19%.
`O=C1CCCCC1Sc1ccc(Cl)cc1[N+](=O)[O-]` (centres undefined) was tested, and the Potency was 4.74 µM (active).
Compound `OC[C@H]1O[C@@H](c2nc(-c3nc(-c4ccc(F)cc4)no3)cs2)[C@H](O)[C@@H](O)[C@H]1O` has a max response, negative = inhibition of -9.06%.
Compound `COC(=O)Cc1ccc(NC(=S)NCc2ccccc2)cc1` has a max response, negative = inhibition of -14.7%.
`COc1ccc(OCc2ccc(-c3nc4ccccc4c(=O)n3N)o2)cc1` was tested, and the max response, negative = inhibition was 2.15%.
Compound `Cc1ccc(-c2nc3c(C)cc(Br)cn3c2Cc2ccccc2)cc1` has a max response, negative = inhibition of -13.2%.
In the case of `COc1ccc(CNC(=O)CN2C(=O)c3ccccc3S2(=O)=O)cc1`, the Potency was 26.7 µM (active).
For `COc1cc(OC)c(C(=O)NCc2ccc3c(c2)OCO3)cc1OC`, the max response, negative = inhibition was -15%.
Work on `CCN(Cc1ccncc1)C(=S)Nc1ccccc1C` yielded a max response, negative = inhibition of -0.726%.
`COc1ccc(NC(=O)CSc2ncnc3[nH]ncc23)cc1` was tested, and the Potency was 3.77 µM (active).
`COc1ccc(-c2nnc(SCC(=O)Nc3cccnc3Cl)n2C)cc1` showed a max response, negative = inhibition of -2.41%.
For `Cc1ccc(-c2ccc(CN3C(C(C)C)C(=O)N(Cc4cn(CCC5OCCCO5)nn4)CCS3(=O)=O)cc2)cc1` (centres undefined), the max response, negative = inhibition was -2.35%.
`CCCC(=O)N1CCC1(C)C(=O)Nc1ccc(-n2cncn2)cc1` (centres undefined) gave a max response, negative = inhibition of -11.3%.
`O=C(Nc1ccc2c(c1)OCCO2)C1c2ccccc2OCC(=O)N1Cc1ccccn1` (centres undefined) showed a max response, negative = inhibition of -7.8%.
In the case of `Cc1cccc(C)c1-n1nnnc1C1(C)CCC(=O)N1CCOc1ccccc1` (centres undefined), the max response, negative = inhibition was -8.78%.
`CCOC(=O)c1cnn2c(SC)ncnc12` showed a max response, negative = inhibition of -4.05%.
`CC(=O)CSc1nc(CCc2ccccc2)c(C#N)c(=O)[nH]1` showed a max response, negative = inhibition of 5.25%.
In the case of `Cc1cc(C)c(-c2c(O)c3ccccc3n(C)c2=O)c(C)c1`, the max response, negative = inhibition was -5.02%.
With `Cc1oc(-c2cccc(Cl)c2)[n+]([O-])c1C` the Potency was 29.9 µM (active).
For `COc1ccc(C(=O)CCc2ccccc2O)c(OC)c1`, the max response, negative = inhibition was -0.281%.
`Cc1cccc(NC(=O)C(C)SCc2ccccc2)c1` (centres undefined) showed a max response, negative = inhibition of -10.4%.
`Cc1cc(C)n2nc(C(=O)N3CCN(Cc4ccc5c(c4)OCO5)CC3)nc2n1` showed a max response, negative = inhibition of -1.06%.
`CCCS(=O)(=O)NC(=O)C1(C)CCCN(C(=O)c2ccnc(Cl)c2)C1` (centres undefined) gave a max response, negative = inhibition of 3.92%.
With `COc1ccc(OC)c(NC(=O)C2(C)CCN2C(=O)Cc2ccccc2)c1` (centres undefined) the max response, negative = inhibition was -5.3%.
`CC(C)c1ccc(NC(=S)NNc2ccc(Cl)c(C(=O)O)c2)cc1` was tested, and the Potency was 23.8 µM (active).
`CC(C)n1c(=S)[nH]c2cc(C(F)(F)F)ccc21` was tested, and the max response, negative = inhibition was -24.5%.
`CC(C)C[C@H]1CNC(=O)C(=O)N1C[C@H]1CCCN1C[C@H](Cc1ccc(O)cc1)N1C[C@H](CC(C)C)N(CC2CCCCCC2)C(=O)C1=O` showed a max response, negative = inhibition of -0.278%.
With `Nc1nc(SCC(=O)Nc2ccc(Cl)cc2C(F)(F)F)n[nH]1` the max response, negative = inhibition was -8.67%.
`CCOC(=O)C1(CCOc2ccccc2)CCN(Cc2cc(OC)cc(OC)c2)CC1` was tested, and the max response, negative = inhibition was -2.45%.
`CCCCCCCCN1C(=O)[C@H](CC(=O)NCC23CC4CC(CC(C4)C2)C3)C[C@@]2(C(=O)OC)CCCCC=C12` gave a max response, negative = inhibition of -9.18%.
With `CCN(CC(=O)NC1CCS(=O)(=O)C1)c1nc(-c2cccnc2)nc2ccccc12` (centres undefined) the max response, negative = inhibition was -6.17%.
Work on `CN1OC[C@@H]2CN(C(=O)c3ccc(-c4ccccc4)cc3)[C@H](c3ccc(-c4cccc(F)c4)cc3)C[C@@H]21` yielded a max response, negative = inhibition of -8.48%.
For `COC(=O)c1ccc2nc(C3CCCCC3)c(Cc3cccc(F)c3)n2c1`, the max response, negative = inhibition was -6.81%.
For `O=S1(=O)CCN(C2CCCCCCCCCCC2)CC1`, the max response, negative = inhibition was -0.289%.
`COCCNc1nc(NCc2ccc(NC(C)=O)cc2)c2sccc2n1` showed a max response, negative = inhibition of -10.2%.
`O=C(OC1CC2CC1[C@H]1CCCCN1C2=O)N1CCOCC1` (some centres undefined) showed a max response, negative = inhibition of -1.86%.
`CCCc1[nH]nc2c1C(c1ccc(Br)s1)C(C#N)=C(N)O2` (centres undefined) was tested, and the Potency was 23.8 µM (active).
In the case of `Cc1cc2c3ccccc3[nH]c(=O)n2n1`, the max response, negative = inhibition was -0.899%.
With `CCOC(=O)Cc1csc(NC(=O)CSc2nc(C)cc(=O)[nH]2)n1` the Potency was 11.9 µM (active).
Compound `Cc1noc(C)c1-c1ccc(C(=O)NCc2ccncc2)c2occc12` has a max response, negative = inhibition of -3.63%.
For `COc1ccc2[nH]c3c(C)c4cc[n+](C)cc4c(C)c3c2c1`, the max response, negative = inhibition was -4.23%.
`Cc1ccc(S(=O)(=O)N2C[C@@H](C)[C@]3(C2)[C@H](O)[C@H](OC(=O)NCc2ccccc2)C[C@H]2C(=O)N(c4ccccc4)C(=O)[C@H]23)cc1` was tested, and the max response, negative = inhibition was -4.82%.
`Cc1cccc(CN2CCN(C3CN(Cc4ccccc4)S(=O)(=O)C3)CC2)c1` (centres undefined) gave a max response, negative = inhibition of 2.44%.
With `COc1ccc(C(C#N)=C2C=CC(=NO)c3ccccc32)cc1` the max response, negative = inhibition was -0.254%.
Work on `OCCNc1nc(Nc2ccc(Cl)c(Cl)c2)nc2ccccc12` yielded a max response, negative = inhibition of -0.568%.
`O=C(c1ccc(CSc2ccccc2)cc1)N1CCCCCC1` was tested, and the max response, negative = inhibition was -2.73%.
Compound `O=C(CSc1ccccc1)Nc1cccc(S(=O)(=O)N2CCCCC2)c1` has a max response, negative = inhibition of 3.72%.
For `Cc1nn(-c2ccccc2)c(Cl)c1/C=C/C(=O)c1ccc(O)cc1`, the max response, negative = inhibition was -17.2%.
Compound `O=S1(=O)C[C@@H](N2CCN(CCO)CC2)[C@H](COCc2ccccc2)N1` has a max response, negative = inhibition of -14.5%.
`CCN(CC)CCN(C(=O)c1ccc2c(c1)CCCC2)c1nc2c(OC)cccc2s1` showed a max response, negative = inhibition of -2.72%.
For `CN(C)CCNC(=O)c1ccc(-c2cn3c(-c4ccc(Oc5ccccc5)cc4)cnc3cn2)cc1`, the max response, negative = inhibition was -16.6%.
For `CCCCC1(C(=O)OCC)NC(c2ccc(O)cc2)C2C(=O)N(c3ccccc3)C(=O)C21` (centres undefined), the Potency was 11.9 µM (active).
`CC(=O)c1ccccc1NC(=O)C1CC(=O)N(c2ccc3c(c2)OCCO3)C1` (centres undefined) showed a max response, negative = inhibition of 7.84%.
In the case of `O=[N+]([O-])c1ccccc1S(=O)(=O)Nc1cccc2cccnc12`, the max response, negative = inhibition was -7.49%.
`CCOc1cc(/C=N/n2cnnc2)c(Br)cc1O` gave a max response, negative = inhibition of -5.37%.
`O=[N+]([O-])c1cccc2ncccc12` was tested, and the Potency was 3.77 µM (active).
`Cc1cc(NC(=O)c2ccccc2C)no1` gave a max response, negative = inhibition of -3.17%.
In the case of `O=C(NCc1ccccc1)c1ccc(S(=O)(=O)Nc2cccc(C(F)(F)F)c2)cc1`, the max response, negative = inhibition was -14.9%.
With `c1ccc(Cc2c(-c3ccco3)nc3c4ccccc4ccn23)cc1` the max response, negative = inhibition was -8.74%.
Work on `O=C(Nc1ccc(N2CCOCC2)cc1)c1cccc(S(=O)(=O)N2CCOCC2)c1` yielded a max response, negative = inhibition of -5.11%.
`CCn1c(C(C)NC(=O)c2ccc(C)cc2)n[nH]c1=S` (centres undefined) showed a max response, negative = inhibition of -15.1%.
With `Cc1ccc(-n2c(SCC(=O)Nc3ccc4c(c3)OCO4)nnc2-c2ccoc2C)cc1` the Potency was 23.8 µM (active).
In the case of `COc1ccc2c(c1)CCCO[C@]21O[C@H](CCO)C[C@H](O)[C@H]1O`, the max response, negative = inhibition was -7.9%.
In the case of `Cc1cc(C(=O)OCC(=O)Nc2nccs2)c2ccccc2n1`, the Potency was 3.36 µM (active).
Compound `CCc1ccc2c(c1)NC(=O)C2(C)Cc1ccc(OC(F)(F)F)cc1` (centres undefined) has a max response, negative = inhibition of -1.5%.
In the case of `O=C(CCc1ccc(O)cc1)NN=Cc1cc(Br)ccc1O`, the max response, negative = inhibition was -9.45%.
With `Cc1cccc(NC(=O)CSC(N)=O)c1C` the max response, negative = inhibition was -17.1%.
`CCOC(=O)[C@]12CCCC=C1N(CCC1=CCCCC1)C(=O)[C@H](CC(=O)N1CCOCC1)C2` showed a max response, negative = inhibition of -15.5%.
For `CC(C)c1ccc(NC(=O)Cn2ncc3ccccc32)cc1`, the max response, negative = inhibition was 5.15%.
`COc1cccc(N2CCN(c3ccc4nnc(CCC(=O)N5CCN(C)CC5)n4n3)CC2)c1` showed a max response, negative = inhibition of -2.01%.
`COc1ccc(S(=O)(=O)Nc2ccc(O)c(Sc3nc4ccccc4s3)c2)cc1` was tested, and the Potency was 16.8 µM (active).
With `COC(=O)c1ccc2nc(-c3cccc(Br)c3)c(Cc3ccccc3C(F)(F)F)n2c1` the max response, negative = inhibition was -0.95%.
Compound `Nc1ncnc2c1ncn2[C@@H]1O[C@H](C(=O)N2CCSC2)[C@@H](O)[C@H]1O` has a max response, negative = inhibition of -1.36%.
In the case of `COCCCNC(=O)CN1CCN(Cc2ccccc2Cl)C1=O`, the max response, negative = inhibition was -7.04%.
In the case of `Cc1ccccc1NC(=O)CSC(=O)c1ccccc1`, the Potency was 10.6 µM (active).
For `CCNC(=O)C1(C)CCCN(C(=O)c2ccc3ccccc3n2)C1` (centres undefined), the max response, negative = inhibition was -13.8%.
In the case of `Cc1sc2ncn(CC(=O)NCCCC(=O)N(C)Cc3ccccc3)c(=O)c2c1C`, the Potency was 26.7 µM (active).
`CCOC(=O)C(Sc1ncc(C#N)c(N)n1)C(C)C` (centres undefined) was tested, and the Potency was 11.9 µM (active).
In the case of `CN(C(=O)COC(=O)c1cc(-c2ccco2)nc2ccccc12)C1CCS(=O)(=O)C1` (centres undefined), the Potency was 18.9 µM (active).
`Cc1ccc(C(=O)NCC(=O)NC2CC2)cc1` showed a max response, negative = inhibition of -13.7%.
For `COc1ccc(-c2cc(C(=O)N3CCN(Cc4ccc5c(c4)OCO5)CC3)on2)cc1OC`, the Potency was 5.97 µM (active).
Compound `O=C(CCNS(=O)(=O)c1ccccc1C(F)(F)F)NCc1ccc2c(c1)OCO2` has a max response, negative = inhibition of -4%.

— PubChem BioAssay AID720504 (National Center for Advancing Translational Sciences (NCATS), 2013)
% is set by controls: 0 for no effect and ±100 for the full control effect; potency is the fitted concentration of half-maximal effect.
Note: nearly all actives have a fitted effect of over 65% in size.
Throughout, for max response, negative = inhibition: series mostly up to about 57 µM.
